Measured values: PubChem BioAssay AID1159580 (chemical genetic matrix, 2015)
“And” between values parts separate entries of the source, which are not always exact repeats. Equal values may be shown once. Out of some 5,500 compounds screened, about 2,000 (36%) were called active. About 18% were inconclusive and are not listed. No stated cut-off is given here; in the data, active means normalized growth mostly below about 0.91 (no sharp cut-off); inconclusive means no clear call, values can overlap the other calls; inactive means mostly above about 0.92. This is one part of the list.

Test: chemical genetic growth profiling, strain panel (AID 1159580);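 further: tested at 20 µM; growth read once vehicle control cultures reached saturation at 30 °C; 1 = growth at the plate median or of vehicle wells; lower values mean less growth of the strain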
Settings: S. cerevisiae deletion strains, growth OD

Measured: normalized growth

O=c1n(CCCN2CCN(c3cccc(Cl)c3)CC2)nc2ccccn12
inactive: locus YAL013W, strain DEP1, hits give low values 0.995 | locus YAL021C, strain ccr4, hits give low values 0.939 | locus YAL026C, strain drs2, hits give low values 0.987 | locus YAL030W, strain snc1, hits give low values 0.988 | locus YAL040C, strain CLN3, hits give low values 0.987 | locus YBL061C, strain skt5, hits give low values 0.983 | locus YBR009C, strain hhf1, hits give low values 0.983 | locus YBR021W, strain FUR4, hits give low values 0.998 | locus YBR023C, strain chs3, hits give low values 0.981 | locus YBR171W, strain sec66, hits give low values 0.979 | locus YBR229C, strain ROT2, hits give low values 0.951 | locus YBR231C, strain swc5, hits give low values 0.981 | locus YBR279W, strain paf1, hits give low values 0.985 | locus YCL011C, strain gbp2, hits give low values 0.976 | locus YCL016C, strain dcc1, hits give low values 0.982 | locus YCL029C, strain bik1, hits give low values 0.987 | locus YCL061C, strain MRC1 (second series), hits give low values 0.998 | locus YCL061C, strain MRC1, hits give low values 0.984 | locus YCL069W, strain vba3, hits give low values 0.975 | locus YCR088W, strain abp1, hits give low values 0.978 | locus YDL005C, strain med2, hits give low values 0.965 | locus YDL035C, strain GPR1, hits give low values 0.984 | locus YDL040C, strain nat1, hits give low values 0.979 | locus YDL074C, strain BRE1, hits give low values 0.941 | locus YDL101C, strain DUN1, hits give low values 0.97 | locus YDL134C, strain PPH21, hits give low values 1 | locus YDL185W, strain tfp1, hits give low values 0.982 | locus YDL192W, strain arf1, hits give low values 0.986 | locus YDR001C, strain nth1, hits give low values 0.986 | locus YDR069C, strain doa4, hits give low values 0.966 | locus YDR101C, strain arx1, hits give low values 0.97 | locus YDR137W, strain rgp1, hits give low values 0.94 | locus YDR150W, strain NUM1, hits give low values 0.992 | locus YDR159W, strain sac3, hits give low values 0.956 | locus YDR162C, strain NBP2, hits give low values 0.991 | locus YDR195W, strain ref2 0.977 | locus YDR297W, strain sur2, hits give low values 0.98 | locus YDR318W, strain mcm21, hits give low values 0.998 | locus YDR334W, strain swr1, hits give low values 0.964 | locus YDR335W, strain msn5, hits give low values 0.984 | locus YDR363W, strain ESC2, hits give low values 0.998 | locus YDR388W, hits give low values 0.989 | locus YDR392W, strain spt3, hits give low values 0.95 | locus YDR502C, strain sam2, hits give low values 0.989 | locus YEL003W, strain gim4, hits give low values 0.986 | locus YEL037C, strain rad23, hits give low values 0.964 | locus YEL061C, strain CIN8 (second series), hits give low values 0.975 | locus YEL061C, strain CIN8, hits give low values 0.986 | locus YER002W, strain NOP16, hits give low values 1 | locus YER015W, strain faa2, hits give low values 0.978 | locus YER016W, strain bim1, hits give low values 0.987 | locus YER110C, hits give low values 0.984 | locus YER111C, strain swi4, hits give low values 0.971 | locus YER155C, strain BEM2 (second series), hits give low values 0.948 | locus YER155C, strain BEM2, hits give low values 0.994 | locus YER167W, strain BCK2, hits give low values 1 | locus YFR010W, strain ubp6, hits give low values 0.975 | locus YGL078C, strain dbp3, hits give low values 0.999 | locus YGL086W, strain mad1, hits give low values 0.976 | locus YGL167C, strain pmr1, hits give low values 0.976 | locus YGL173C, strain kem1, hits give low values 0.973 | locus YGL227W, strain vid30, hits give low values 0.985 | locus YGL240W, strain doc1, hits give low values 0.98 | locus YGL248W, strain PDE1, hits give low values 0.964 | locus YGL253W, strain hxk2, hits give low values 0.999 | locus YGR078C, strain PAC10, hits give low values 0.99 | locus YGR135W, strain pre9, hits give low values 1.03 | locus YGR229C, strain SMI1, hits give low values 1.01 | locus YGR252W, strain gcn5, hits give low values 0.993 | locus YHR013C, strain ard1, hits give low values 0.854 | locus YHR027C, strain rpn1, hits give low values 0.978 | locus YHR030C, strain SLT2, hits give low values 1 and 0.995 | locus YHR079C, strain IRE1 (second series), hits give low values 0.998 | locus YHR079C, strain IRE1, hits give low values 1 | locus YHR094C, strain hxt1, hits give low values 0.99 | locus YHR129C, strain ARP1, hits give low values 0.994 | locus YHR142W, strain chs7, hits give low values 0.985 | locus YHR200W, strain rpn10, hits give low values 0.997 | locus YIL066C, strain RNR3, hits give low values 0.955 | locus YIL073C, strain SPO22, hits give low values 1.13 | locus YIL125W, strain kgd1, hits give low values 0.988 | locus YIR030C, strain dcg1, hits give low values 0.987 | locus YJL092W, strain hpr5, hits give low values 0.97 | locus YJL095W, strain BCK1 (second series), hits give low values 0.987 | locus YJL095W, strain BCK1, hits give low values 0.898 and 1 | locus YJL115W, strain asf1, hits give low values 0.978 | locus YJL129C, strain trk1, hits give low values 0.946 | locus YJL134W, strain LCB3, hits give low values 0.992 | locus YJL154C, strain vps35, hits give low values 0.975 | locus YJL164C, strain tpk1, hits give low values 0.984 | locus YJL166W, strain qcr8, hits give low values 0.969 | locus YJL168C, strain set2, hits give low values 0.993 | locus YJL187C, strain SWE1 (second series), hits give low values 0.932 | locus YJL187C, strain SWE1, hits give low values 0.979 | locus YJR043C, strain POL32, hits give low values 0.936
